PubChem BioAssay (NCI)
About 83,000 compounds went through this panel and 20% of them were active in at least one assay; those are over-represented in the sample as a whole.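 96-well plates, one dose, 48 hours. Percent growth reported; active if below 10.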 A number with no mark means an inactive call. Active and inactive are the calls of the source.

Legend:
Experiment in all cases: NCI-60 one-dose screen, 48 h (100 = growth as untreated, 0 = no growth, -100 = all killed)
Settings in all cases: 10 µM unless noted
NCI-H23 lung = test system: NCI-H23 lung
NCI-H226 lung = test system: NCI-H226 lung
NCI-H322M lung = test system: NCI-H322M lung
HOP-62 NSCLC = test system: HOP-62 NSCLC
NCI-H460 lung = test system: NCI-H460 lung
HOP-92 NSCLC = test system: HOP-92 NSCLC
NCI-H522 lung = test system: NCI-H522 lung
A549/ATCC NSCLC = test system: A549/ATCC NSCLC
786-0 renal = test system: 786-0 renal
COLO 205 colon = test system: COLO 205 colon
DU-145 prostate = test system: DU-145 prostate
K-562 leukemia = test system: K-562 leukemia
MALME-3M melanoma = test system: MALME-3M melanoma
MDA-MB-231 breast = test system: MDA-MB-231 breast
RXF 393 renal = test system: RXF 393 renal
SF-268 CNS = test system: SF-268 CNS
SF-295 CNS = test system: SF-295 CNS
SF-539 CNS = test system: SF-539 CNS
UACC-257 melanoma = test system: UACC-257 melanoma
M14 melanoma = test system: M14 melanoma

Structure (SMILES)	growth (NCI-H23 lung)	growth (NCI-H226 lung)	growth (NCI-H322M lung)	growth (HOP-62 NSCLC)	growth (NCI-H460 lung)	growth (HOP-92 NSCLC)	growth (NCI-H522 lung)	growth (A549/ATCC NSCLC)	growth (786-0 renal)	growth (COLO 205 colon)	growth (DU-145 prostate)	growth (K-562 leukemia)	growth (MALME-3M melanoma)	growth (MDA-MB-231 breast)	growth (RXF 393 renal)	growth (SF-268 CNS)	growth (SF-295 CNS)	growth (SF-539 CNS)	growth (UACC-257 melanoma)	growth (M14 melanoma)
C=CCN1C(=O)c2cccc3c(N4CCOCC4)ccc(c23)C1=O	8.01% (active)	-2.43% (active)	-56.6% (active)	26.4%	8.52% (active)	21.1%	-1.11% (active)	3.05% (active)	26.2%	-21.8% (active)	10.3%	9.78% (active)	-3.28% (active)	23.9%	-29.9% (active)	-23.9% (active)	2.87% (active)	0.495% (active)	-3.63% (active)	0.387% (active)
CC1=C(C(=O)Nc2ccccc2)C(c2ccc3c(c2)OCO3)NC(=S)N1 (stereo not given)	97.9%	96.7%	107%	121%	113%	112%	87.9%	108%	101%	117%	111%	118%	100%	106%	129%	106%	105%	102%	107%	93%
Cc1ccc(-c2nc(-c3cn(C)c4ncccc34)cs2)cc1	-7.81% [100 µM] (active)	-35.3% [100 µM] (active)	-32% [100 µM] (active)	-63.3% [100 µM] (active)	-48.5% [100 µM] (active)	-47.2% [100 µM] (active)	6.25% [100 µM] (active)	7.36% [100 µM] (active)	-52.8% [100 µM] (active)	-60.5% [100 µM] (active)	-56.4% [100 µM] (active)	10.3% [100 µM]	-40% [100 µM] (active)	-14.6% [100 µM] (active)	-37.8% [100 µM] (active)	2.72% [100 µM] (active)	-42.2% [100 µM] (active)	-79% [100 µM] (active)	-7.24% [100 µM] (active)	-63.7% [100 µM] (active)
C[C@]1(O)CC(=O)[C@]2(O)C3=C(C=C[C@]2(O)C1)C(=O)c1c(O)cccc1C3=O	-6.78% (active)	89.3%	86.1%	49%	74.9%	-12.2% (active)	-59.5% (active)	103%	9.83% (active)	-81.3% (active)	-82.3% (active)	5.36% (active)	-96.7% (active)	30.2%	-85.3% (active)	85.4%	89.8%	82.4%	77.3%	-24.8% (active)
O=[N+]([O-])c1cc(NS(=O)(=O)c2ccccc2)ccc1NS(=O)(=O)c1ccccc1	112%	104%	135%	110%	93.3%	97.8%	80.9%	97.9%	102%	109%	87.1%	125%	155%	91%	134%	106%	133%	118%	95%	88.5%
Clc1ccc(-c2cc(-c3ccccc3)nc(NCCNc3ccnc4cc(Cl)ccc34)n2)cc1	74.3%	78.5%	44.6%	81.2%	-51.6% (active)	31.8%	-35.9% (active)	36.3%	-90.9% (active)	-81.2% (active)	13.1%	0.266% (active)	-62.7% (active)	-69.2% (active)	26%	3.04% (active)	73.2%	74.5%	13.3%	-69.7% (active)
CC1(C)C(N)=Nc2cc(OCCCN3Cc4ccccc4C3)c(OCC3CC3)cc21	93.5%	82.9%	82.3%	93.2%	79.8%	63.7%	59.6%	77.2%	64%	-57.2% (active)	93.8%	38.8%	-14% (active)	49.1%	69.3%	80.2%	78.3%	70.3%	1.23% (active)	-45.1% (active)
[2H]C([2H])([2H])Oc1ccc(F)cc1/C=C/C(=O)/C=C(O)/C=C/c1cc(F)ccc1OC([2H])([2H])[2H]	88.9%	105%	107%	91.9%	88.6%	99.3%	74.4%	93.7%	99.7%	116%	95.3%	84%	104%	108%	103%	89.8%	103%	107%	89.6%	85.1%
